Screening data: PubChem, several laboratories
The list is not random: actives were taken first. Their share in the collection is about 3.1%.
CSC inhib = cancer stem cell inhibition; inhibition, % at 7.5 µM; 1.1% of 300,000 active; cancer stem cell-like cells viability, luminescence; in the data active = inhibition above about 75%; inconclusive = no clear call, values can overlap the other calls; tested in HMLE shEcad cells
Beta cell apopt = beta cell apoptosis inhibition; INS-1E cytokine-induced death, ATP luminescence, 48 h; percent of positive-control rescue, neutral wells zero; 0.8% of 300,000 active; protection from apoptosis, % (concentration not given with the values);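 active = Every replicate reaches about 75%, or at least half do and their mean reaches it too, limit read from the data; inconclusive = At least half of replicates reach the limit but their mean does not; inactive = Under half of replicates reach the limit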;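 also: 0% = cytokine-treated negative control wells and 100% = positive control rescue; higher means more ATP so stronger rescue from cytokine killing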
PP5 primary = blocks human protein phosphatase 5 activity; purified PP5c, OMFP substrate fluorescence; inhibition, % at 6.7 µM; 0.18% of 320,000 active;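 active = inhibition above the campaign's mean inhibition across all tested compounds plus 3 SD, cut at about 9.5% in these data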;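 also: 0% = DMSO only and 100% = 100 µM cantharidin control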
SKKanGAS inh = blocks kanamycin growth of S. pyogenes SKKanGAS strain; AID 1662; BacTiter-Glo, 6 h; inhibition, % at 7.5 µM; 1.3% of 300,000 active;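 active = mean replicate score, as percent of positive control median, at least 50; inconclusive = mean below 50 but one replicate at or above 50; inactive = mean and every replicate below 50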;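 also: strain carries kanamycin resistance gene driven by streptokinase promoter and grows in 40 µg/ml kanamycin; loss of luminescence reflects streptokinase promoter inhibition or plain growth inhibition; 0% = median of DMSO wells and 100% = positive control at its reference dose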
PP1 inh = counter-screen for PP5 inhibitors: inhibitors of human PP1-alpha. P62136. inhibition, % at 6.7 µM. purified PP1alpha, OMFP fluorescence. 0.9% of 320,000 active;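 active = inhibition above the mean inhibition of all tested compounds plus 3 SD, computed separately for each screening campaign, cut at about 15% in these data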
Target sequence (P62136 whole entry, looked up): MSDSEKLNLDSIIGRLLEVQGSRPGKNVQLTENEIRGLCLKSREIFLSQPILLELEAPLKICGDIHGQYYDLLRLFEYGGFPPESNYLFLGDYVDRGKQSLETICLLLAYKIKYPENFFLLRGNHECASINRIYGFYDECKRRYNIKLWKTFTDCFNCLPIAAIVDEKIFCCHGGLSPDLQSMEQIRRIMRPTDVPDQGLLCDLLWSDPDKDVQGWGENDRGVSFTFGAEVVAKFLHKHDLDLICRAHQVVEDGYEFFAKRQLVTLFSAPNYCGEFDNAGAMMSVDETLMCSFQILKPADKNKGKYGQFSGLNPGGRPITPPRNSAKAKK
Numbers without * were called inactive; ? = inconclusive; · = no result shown.

SMILES	CSC inhib	Beta cell apopt	PP5 primary	SKKanGAS inh	PP1 inh
COc1ccc(OC)c(C(=O)CSc2nccc(-c3ccc(Br)cc3)n2)c1	79*	-8	1	-1	2
COc1cc(O)c(CC=C(C)C)c(O)c1C(=O)CCc1ccc(O)cc1	-6	·	8	98*	0
CCN(CC)C(=S)SCC(=O)NC12CC3CC(CC(C3)C1)C2	53	3	2	-5	3
C[C@@H]1COC(=O)[C@H](NC(=O)OCC2c3ccccc3-c3ccccc32)C/C=C\C[C@@H](CC(=O)N[C@H](CO)Cc2ccccc2)C(=O)N1	·	18	·	·	·
COc1cccc(NC(=O)CSC2=NN3CCCC(=O)N=C3S2)c1	-11	-1	0	0	0
O=C(Nc1nc(-c2ccccn2)cs1)c1cc(Cl)ccc1[N+](=O)[O-]	94*	93*	0	95*	16*
Cc1ccc(C)c(NC(=O)/C(C#N)=C/c2cn(CC(=O)NCc3ccco3)c3ccccc23)c1	82*	95*	-1	1	2
Cc1ccc(OCCCCN(C)Cc2ccccc2)c(Br)c1	94*	1	1	1	3
Cc1ccc(NC(=O)COC(=O)c2c(-c3ccccc3)noc2C)cc1	1	2	3	·	3
N#CCSc1nc2c(c(=O)n1Cc1ccco1)C1(CCCC1)Cc1ccccc1-2	83*	0	2	23	12
CCN(CC)c1ccc(/C=N/N(c2ccccc2)c2ccccc2)c(O)c1	53	95*	4	-3	13
Cc1cccc(N2C(=O)CC(SC(=Nc3ccccc3)Nc3ccccc3)C2=O)c1 (stereo not given)	-8	-3	6	2	5
O=C(COC(=O)c1c2c(nc3ccccc13)/C(=C\c1cccs1)CCC2)Nc1ccccc1	101*	3	0	19	-2
CCCCn1c(N)c(N(CCOC)C(=O)c2cc(CC)c(C)s2)c(=O)[nH]c1=O	-16	-5	1	5	-1
Cc1sc2ncnc(N/N=C/c3ccccc3O)c2c1C	105*	85*	5	94*	7
CN(Cc1ccccc1)C(=O)COC(=O)COc1ccc(C#N)cc1	11	-10	-5	-16	-5
CCn1c(=O)c(C(=O)NNC(=O)c2ccc(Cl)cc2Cl)c(O)c2ccccc21	20	3	1	75*	6
CCC(=O)N1CCN(c2ccccc2NC(=S)NC(=O)c2ccco2)CC1	-5	-1	3	4	-2
COc1ccc(OCc2n(CC(=O)OC3CC(C)CCC3C(C)C)c3ccccc3[n+]2C)cc1 (stereo not given)	58	100*	2	12	16*
CC1=NN(C(N)=S)C(=O)C1N=Nc1c(Cl)cc([N+](=O)[O-])cc1Cl (stereo not given)	28	·	2	50*	3
CCCCC[n+]1ccn(C2=C([O-])c3ccccc3C(=O)/C2=N\S(=O)(=O)c2ccc(Cl)cc2)c1	17	109*	3	73*	4
Cc1ccc(OC(=O)c2sc3ncn(C)c(=O)c3c2C)cc1	-6	1	1	78*	1
COc1ccccc1-c1nnc(NC(=O)c2ccc(S(=O)(=O)N3CCCC3)cc2)o1	1	-3	-6	10	-8
COc1cc(/C=C/c2nc(-c3ccccc3O)n[nH]2)cc(OC)c1OC	51	8	4	-13	5
CCCOc1cc(N(CC)CC)ccc1/C=C(/C#N)c1nc2ccc(C)cc2[nH]1	58	45	1	61*	-1
SMILES	CSC inhib	Beta cell apopt	PP5 primary	SKKanGAS inh	PP1 inh
Nc1nc(Nc2cccc(Cl)c2)nc(NCc2ccco2)c1[N+](=O)[O-]	71	-4	3	75*	6
O=S(=O)(N/N=C/c1ccc(Cl)cc1)c1ccc(Cc2ncc(C(F)(F)F)cc2Cl)s1	-6	-9	0	50*	3
CCCCNc1c2c3c(cccc3n(C)c1=O)C(=O)c1ccccc1-2	63	10	-11	54*	-12
CCCC[n+]1ccn(C2=C([O-])c3ccccc3C(=O)/C2=N\S(=O)(=O)c2ccc(Cl)cc2)c1	27	114*	-1	61*	-1
Cc1cc2c(cc1S(=O)(=O)CCC(=O)N(C)Cc1ccccc1)OCC(=O)N2	7	2	-1	0	5
COc1ccc(/C=N/Nc2nc(Nc3ccccc3)nc(N3CCCC3)n2)cc1[N+](=O)[O-]	37	·	2	26	8
COc1cnc(N(C)C)nc1Sc1ccc(Cl)cc1	3	-12	2	18	1
COc1ccccc1NS(=O)(=O)c1ccc(N/N=C(\C)C(C)C)c([N+](=O)[O-])c1	18	78*	3	2	2
O=C1CC(SC(=Nc2ccccc2)Nc2ccccc2)C(=O)N1c1ccc(Cl)c(Cl)c1 (stereo not given)	36	4	4	72*	4
O=C(O)c1ccc(NC(=S)NC(=O)c2cccc(COc3ccccc3)c2)cc1	·	4	1	58*	14
CCOC(=O)C1=C(CSc2nc3c(cc2C#N)CN(C)CC3)OC(N)=C(C#N)C1c1ccccc1 (stereo not given)	7	-2	-5	1	17*
COC(=O)[C@@H]1CC[C@H](C)[C@@H](c2ccc(C)cc2)N1C(=O)c1ccc(/C=N/O[C@@H](C)CN2CCCCc3nc(C)c(C)cc32)cc1	90*	16	5	17	2
CN1CCC(Oc2ccccc2Sc2ccc(C(F)(F)F)cc2)CC1	75*	18	4	7	3
COc1ccc(S(=O)(=O)N2CCC3(CC2)OCCO3)cc1	1	-5	1	-5	-6
CO[C@H]1C=CO[C@@]2(C)Oc3c(C)c(O)c4c(O)c(c5c(c4c3C2=O)NC2(CCN(CC(C)C)CC2)N=5)=NC(=O)C(C)=CC=C[C@H](C)[C@H](O)[C@@H](C)[C@@H](O)[C@@H](C)[C@H](OC(C)=O)[C@@H]1C	10	4	4	106*	-2
CC(C)C(C(=O)N1CCN(C(=O)OC(C)(C)C)CC1)n1cc(-c2cn([C@@H](C)C(=O)N3CCN(C(=O)OC(C)(C)C)CC3)nn2)nn1 (stereo not given in full)	·	·	·	0	·
COCc1ccc(O)c2ncccc12	26	91*	1	61*	-5
O=C(NNC(=S)Nc1ccccc1)c1ccco1	3	1	2	0	0
Cn1cnnc1SCC(=O)Nc1ccccc1	-5	·	-1	-1	1
Cc1ccc2oc(=O)c(/C=C(\O)c3cccs3)nc2c1	2	-7	4	-13	-1
Oc1ccc(/C=N/n2cnn(Cc3ccccc3Cl)c2=S)c(O)c1	78*	-9	3	4	-2
O=[N+]([O-])c1cc(/C=N\Nc2ccccn2)ccc1Cl	9	-4	4	11	-3
O=Nc1ccc(O)c2ncccc12	37	43	2	4	-3
C#CCOCCOCCOCCNc1nc(N2CCN(C(=O)CCCCCCCCCCNC(=O)[C@H](CCCCN)n3cc(C)nn3)CC2)nc(N2CCN(C(=O)CCCCCCCCCCNC(=O)[C@@H]([C@H](C)O)n3cc(C)nn3)CC2)n1	-7	10	1	·	7
Cc1cc(C)c2nc(NNC(=O)c3cc(-c4cccs4)nc4ccccc34)sc2c1	97*	·	3	89*	6
O=C(Nc1cc(S(=O)(=O)Nc2ccc(Cl)cc2)ccc1N1CCCCC1)c1ccc(F)cc1	90*	112*	2	55*	6
Cc1ccccc1CSc1nnc(NC(=O)C2COc3ccccc3O2)s1 (stereo not given)	·	-7	2	18	3
N#C/C(=C(/O)CN1CCN(c2ccccc2F)CC1)c1nc(-c2ccccc2)cs1	39	-3	-1	55*	-1
Cc1ccc(-c2cc(C(=O)Nc3ccc(S(=O)(=O)Nc4cc(C)on4)cc3)c3ccccc3n2)c(C)c1	8	-4	7	54*	10
